Screening results: PubChem, National Center for Advancing Translational Sciences (NCATS)
SW480 rereplic: A quantitative high throughput screen for small molecules that induce DNA re-replication in SW480 colon adenocarcinoma cells. SW480 DNA re-replication, Hoechst DNA content imaging, 48 h. Potency, µM (series often up to 46.1 µM), for inactives: at the highest dose re-replication activation, usual class: activators. actives 1.8% (n = 340,000). AID 624297, 2012; further: potency means the concentration at half of the fitted maximal effect; % of control where 0% means no effect; nearly all actives have a fitted effect of over 55% in size
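Treated cells incubate 48 hr (37 C, 5% CO2), are stained 40 min with Hoechst, and nuclear fluorescence is enumerated; a rise in nuclei with high DNA signal marks re-replication.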
VP16 counter: VP16 counterscreen qHTS for inhibitors of ROR gamma transcriptional activity; AID 2546, 2010; Drosophila S2 Gal4-VP16 UAS-luciferase, luminescence, 20 h; actives 3.5% (n = 310,000); Potency, µM (titrated, usually from 53.6 µM), for inactives: top-dose activity, negative = inhibition, most hits filed as inhibitors;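 further: Gal4-VP16 expression switched on by copper sulfate through the metallothionein promoter; potency means the concentration at half of the fitted maximal effect; on the % scale 0 is the no-effect control and ±100 the full control effect; nearly all actives have a fitted effect of over 50% in size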
RORgamma inh: qHTS for inhibitors of ROR gamma transcriptional activity; Nuclear receptor ROR-gamma (Mus musculus), P51450; Drosophila S2 Gal4-RORgamma UAS-luciferase reporter, 20 h; Potency, µM (titrated, usually from 53.6 µM), without a hit: top-dose activity change, negative = inhibition, actives largely listed as inhibitors; actives 5.4% (n = 310,000); AID 2551, 2010; further: potency means the concentration at half of the fitted maximal effect; on the % scale 0 is the no-effect control and ±100 the full control effect; nearly all actives have a fitted effect of over 60% in size
Target sequence (P51450 whole entry, looked up, the tested form may be a part): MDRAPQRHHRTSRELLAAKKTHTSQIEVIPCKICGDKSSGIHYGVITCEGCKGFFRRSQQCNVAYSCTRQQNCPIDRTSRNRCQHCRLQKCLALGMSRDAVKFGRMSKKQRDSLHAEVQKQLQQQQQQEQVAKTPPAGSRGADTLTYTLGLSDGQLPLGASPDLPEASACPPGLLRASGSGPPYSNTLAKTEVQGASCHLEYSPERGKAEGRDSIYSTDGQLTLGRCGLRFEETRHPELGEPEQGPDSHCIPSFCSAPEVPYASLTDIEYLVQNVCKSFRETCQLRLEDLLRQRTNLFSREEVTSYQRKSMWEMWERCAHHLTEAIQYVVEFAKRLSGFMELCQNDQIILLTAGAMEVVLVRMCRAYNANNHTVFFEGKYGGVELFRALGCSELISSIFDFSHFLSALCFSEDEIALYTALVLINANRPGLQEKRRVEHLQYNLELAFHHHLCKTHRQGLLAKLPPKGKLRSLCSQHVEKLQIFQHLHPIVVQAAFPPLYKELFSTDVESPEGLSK
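In this cell-based reporter format, copper sulfate (700 uM final) drives Gal4–ROR gamma fusion expression from a metallothionein promoter in Drosophila Schneider cells; compounds preincubated 1 hr, reporter read after 20 hr at ambient temperature.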
MCF10A rerep: A quantitative high throughput screen for small molecules that induce DNA re-replication in MCF 10a normal breast cells; MCF 10A DNA re-replication, Hoechst nuclear intensity, 48 h; Potency, µM (highest dose often 46.1 µM), inactives show top-dose activity, positive = re-replication, hits mostly activators; actives 2.9% (n = 350,000); further: potency means the concentration at half of the fitted maximal effect; % of control where 0% means no effect; nearly all actives have a fitted effect of over 50% in size
IL-1B inflam inh: qHTS for Inhibitors of Inflammasome Signaling: IL-1-beta AlphaLISA Primary Screen. THP-1 LPS/ATP IL-1B secretion, AlphaLISA, 16 h; hits give low values. activity change, % at 57.5 µM. actives 4.7% (n = 360,000); in the data active means activity change below about -50%; inconclusive means mostly about -30% to -49%; further: on the % scale 0 is the no-effect control and ±100 the full control effect
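Secreted IL-1B measured by AlphaLISA bead assay after 16 h compound exposure of THP-1 cells; compounds (final up to 57.5 uM) added 1 h before LPS (250 ng/mL) and ATP (1.25 mM) stimulation; lower signal means less secretion.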
The depositor's hits bear a star; u = inconclusive; x = no result shown; ! = a repeat was not active; [ ] = another dose, or the depositor's remark. Compounds with a hit are over-represented: about 11% of the library has one in this group of screens. Unless noted, the call rests on the fitted dose curve; in most records, active means well fitted curve in the direction sought with a large enough effect; inconclusive means small, poorly fitted or top-dose-only effect, or another doubt; inactive means no such curve, though single readings can be large; an effect the other way counts as inactive or inconclusive.

SMILES	SW480 rereplic	VP16 counter	RORgamma inh	MCF10A rerep	IL-1B inflam inh
O=C(NN=C1C2CC3CC(C2)CC1C3)c1ccccc1O	20.6µM*	-28.2%	12.6µM*	18.5%	205.9
O=C(N/N=C\c1c[nH]c2ccccc12)c1ccc(O)cc1	-9.1%	-17.3%	6.31µM*	0.5%	-8.7
CCCS(=O)(=O)Nc1ccc(N2CCCCC2)c(S(=O)(=O)Nc2ccccc2OC)c1	u	x	x	u	-5.8
COc1cccc(CN2CC(C(=O)NCCCn3ccnc3C)CCC2=O)c1 (stereo unspecified)	-8.5%	0.9%	-30.5%	0.7%	-17.3
Cc1nn(-c2ccccc2)c(N)c1-c1ccccc1	-6.3%	u	1.0%	3.4%	-2.5
Cc1sc2ncnc(N/N=C/c3ccccc3O)c2c1C	u	15.8µM*	7.94µM*	u	62.3
O=S1(=O)CC(N2CCSCC2)CN1Cc1cn(Cc2ccc(Cl)cc2)nn1 (stereo unspecified)	x	x	x	x	14.7
Cc1cc(C)c2cc(C#N)c(N3CCCN(C(=O)c4cnccn4)CC3)nc2c1	2.4%	2.9%	3.0%	20.6µM*	-2.6
CCOc1cc(C(=O)NCC2CCCO2)cc(OCC)c1OCC (stereo unspecified)	2.0%	-1.1%	0.0%	0.8%	3.8
Cc1ccc(NC(=O)CCC(=O)N/N=C/c2cc([N+](=O)[O-])ccc2O)cc1	u	14.1µM*	12.6µM*	u	65.2
O=C(C[n+]1ccccc1)N/N=C/c1c(F)cccc1Cl	-16.1%	1.3%	3.0%	-14.4%	0.0
C[C@H](CO)N1C[C@H](C)[C@H](CN(C)Cc2ccncc2)Oc2cc(-c3ccccc3F)ccc2S1(=O)=O	x	x	x	x	-28.7
Cc1ccc(Cl)cc1N1CCN(S(=O)(=O)c2ccc3c(c2)NC(=O)C(C)C(=O)N3)CC1 (stereo unspecified)	9.2%	u	36.8%	18.4µM*	14.0
CCN1C(=O)[C@H]2[C@H]3[C@H](O)[C@H](O)C/C(=N/O[C@@H](C)c4cc(-c5c(C)cc(C)cc5C)no4)[C@@H]3CC[C@@H]2C1=O	x	-8.0%[10 µM]	26.5%[10 µM]	x	x
COc1ccc(NC(=O)CC2SC(=O)NC2=O)cc1 (stereo unspecified)	1.3%	12.6µM*	11.2µM*	15.9%	-5.5
CCSC1=N/C(=C\c2ccccc2)C(=O)N1c1ccc(OC)cc1	18.4µM*	-5.0%	10.1%	14.6µM*	-5.2
Cc1ccc(NC(=O)N(Cc2ccco2)C(C)c2ccco2)cc1C (stereo unspecified)	-6.0%	-7.6%	29.6%	27.5%	-1.3
Cn1c(O)c(N=Nc2nc(-c3ccccc3)cs2)c2ccccc21	-1.6%	u	1.12µM*	15.1%	-10.9
CC(C)(C)OC(=O)NCCCCCNC(=O)c1[nH]cnc1C(=O)N[C@@H](Cc1ccccc1)C(=O)OCc1ccccc1	u	u	u	13µM*	u
COc1cccc(/C(C)=N/N=C(\C)c2cccc(OC)c2)c1	18.8%	21.3%	u	0.2%	u
CCCN1C(=O)S/C(=C/c2ccc(N3CCOCC3)o2)C1=O	u	-14.2%	-1.5%	u	-91.2*
C/C(CC(C)(C)C1CCCCC1)=N\NC(N)=S	8.9%	2.82µM*	0.891µM*	0.5%	-101.6*
O=C(c1[nH]ncc1-c1ccccc1)C1CO1 (stereo unspecified)	u	-2.4%	23.2%	u	-72.8*
C[C@@]12C(=O)N(CCc3c[nH]c4ccccc34)CC(=O)N1[C@H]1c3ccccc3OC[C@@H]1[C@@H]2c1ccccc1	4.1%	x	x	5.7%	-20.8
N#C/C(=C(/O)c1ccco1)c1nc2ccccc2s1	-9.3%	-10.7%	u	u	-18.4
SMILES	SW480 rereplic	VP16 counter	RORgamma inh	MCF10A rerep	IL-1B inflam inh
COc1ccc(-n2c(=S)[nH]c3cc(C(=O)NCCCN4CCCC4=O)ccc3c2=O)c(OC)c1	1.9%	-18.4%	u	-0.2%	7.7
Cc1ccc(C)c(S(=O)(=O)NCCC(=O)N2CCCC(C(N)=O)C2)c1 (stereo unspecified)	12.3%	x	x	5.8%	5.3
Cc1c(C)c2c(c(C)c1OC(=O)CCC(=O)O)CC[C@@](C)(CCC[C@H](C)CCC[C@H](C)CCCC(C)C)O2	-1.1%	3.5%	16.8%	7.9%	x
CCc1nnc(NS(=O)(=O)c2ccc(NC(=S)NC(=O)c3ccc(OC)c(OC)c3)cc2)s1	18.4µM*	-5.1%	-20.0%[10 µM]	u	8.3
Cn1ncc(Br)c1C(=O)NC1CCCCC1	8.6%	6.2%	-5.5%	12.2%	-10.2
CC(=O)c1cccc(NC(=S)N2CCC(Cc3ccccc3)CC2)c1	u	-70.8%	14.1µM*	-40.9%	u
CN(C)c1ccc(-c2cc(NCc3ccccc3)ncn2)cc1	x	u	8.5%	x	x
CCn1c(=O)c(C(=O)NNC(=O)Cc2ccccc2)c(O)c2ccccc21	u	-22.4%	12.6µM*	20.0%	0.8
CNc1ccc(/C=C/C(=O)c2cccc3ccccc23)cc1[N+](=O)[O-]	16.4µM*	4.2%	29.0%	u	-91.8*
CCCn1c(CNC(=O)c2ccccc2)nc2ccccc21	-9.1%	-2.3%	10µM*	2.6%	5.8
O=C(O)CC1(CC(=O)NCc2ccc(Cl)cc2)CCCCC1	1.7%	-0.6%	26.2%	20.6µM*	-3.7
CC[C@H](C)[C@H]1O[C@]2(CC[C@@H]1C)C[C@@H]1C[C@@H](C/C=C(\C)[C@H](O[C@@H]3C[C@H](OC)[C@H](O[C@@H]4C[C@H](OC)[C@@H](O)[C@H](C)O4)[C@H](C)O3)[C@@H](C)/C=C/C=C3\CO[C@@H]4[C@H](O)C(C)=C[C@@H](C(=O)O1)[C@]34O)O2	-1.3%	u	5.7%[10 µM]	u	x
Nc1cc(Nc2ccc(Br)cc2)nc(N)n1	22.0%	2.1%	43.0%	3.3%	-70.8*
COC(=O)Cc1ccc(NC(=S)NCCSc2ccc(C)cc2)cc1	-0.9%	0.7%[10 µM]	u	1.7%	24.5
COc1ccc(Cn2nc(-c3ccccc3)c(N3CCCCC3)cc2=O)cc1	-5.4%	-13.8%	u	u	-231.5*
Cn1c(/C=N/NC(=O)c2ccccc2)nc2ccccc21	-0.4%	-0.3%	12.6µM*	1.3%	57.0
Cc1nc2ccc(NS(=O)(=O)c3ccc(F)cc3)cc2s1	13.2%	-4.2%	37.5%	-39.0%	20.2
COc1c(O)c(=O)n2c3ccccc3c3ccnc1c32	-5.8%	x	x	9.8%	-24.2
C[C@H](CO)N1C[C@H](C)[C@H](CN(C)Cc2ccc(Oc3ccccc3)cc2)Oc2cc(Br)ccc2S1(=O)=O	x	x	x	x	-24.5
